The list is not random: actives were taken first. Their share in the collection is about 7.5%.
Vaccinia mCherry: qHTS for Stage-Specific Inhibitors of Vaccinia Orthopoxvirus: mCherry Reporter Primary qHTS; Vaccinia virus mCherry reporter infection, fluorescence; hit rate 0.63% among 310,000; Potency, µM (series often up to 36.5 µM), for inactives: at the top dose activity change, negative = inhibition, usual class: inhibitors; calls by dose curve; tested in A549 cells; note: potency is the fitted concentration of half-maximal effect; nearly all actives have a fitted effect of over 35% in size
HCV inh: qHTS Assay for Inhibitors of Hepatitis C Virus (HCV); Potency, µM (doses to about 41.8 µM), inactives show at the highest dose activity change, negative = inhibition, most hits filed as inhibitors; Huh7.5.1 HCVcc-Cre infection, luciferase reporter, 44 h; hit rate 3.4% among 340,000; note: potency is the fitted concentration of half-maximal effect
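Compounds are dispensed onto cells plated 4 h earlier at 1,000 per well, with HCVcc-Cre virus (about 0.5 moi) added next. Following 44 h of culture, luminescent signal is measured for 15 sec after 15 min with substrate at room temperature.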
HCMV antiviral: qHTS Assay for inhibitors of the human cytomegalovirus (HCMV) | activity change, negative = inhibition, % at 57.5 µM | hit rate 4.5% among 410,000 | HFF cells, HCMV-luciferase reporter, 72 h; hits give low values | AID 1259415, 2018; in the data active = activity change below about -60%; inconclusive = no clear call, values can overlap the other calls; inactive = above about -39%
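Inhibition of viral replication was scored as loss of reporter luminescence in HFFs infected with HCMV-luciferase (MOI 1 PFU/cell) for 72 h; compounds tested at 2 doses, normalized to buffer and Salinomycin controls.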
FMDV antiviral: High Throughput Screening for Foot and Mouth Disease Virus Antivirals; Potency, µM (titrated, usually from 57.9 µM), for inactives: at the highest dose activity change, negative = inhibition, most hits filed as inhibitors; FMDV antiviral cell-based qHTS; hit rate 1.2% among 410,000; AID 1159524, 2015; calls by dose curve; tested in HEK293T cells; note: read-out not given here; potency is the fitted concentration of half-maximal effect; nearly all actives have a fitted effect of over 45% in size
Vaccinia Venus: qHTS for Stage-Specific Inhibitors of Vaccinia Orthopoxvirus: Venus Reporter Primary qHTS; Vaccinia virus Venus reporter expression, fluorescence; Potency, µM (doses to about 36.5 µM), without a hit: at the top dose activity change, negative = inhibition, hits mostly inhibitors; hit rate 0.46% among 330,000; AID 720580, 2013; calls by dose curve; tested in A549 cells; note: potency is the fitted concentration of half-maximal effect; nearly all actives have a fitted effect of over 30% in size
Giardia FBPA inh-1: qHTS Assay for Inhibitors of Fructose-1,6-bisphosphate Aldolase from Giardia Lamblia. Potency, µM (top dose mostly 59.6 µM), for inactives: top-dose activity, negative = inhibition, actives largely listed as inhibitors. purified Giardia FBPA. hit rate 0.71% among 290,000; note: potency is the fitted concentration of half-maximal effect; nearly all actives have a fitted effect of over 55% in size
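40 nM FBPA preincubated 10 min at RT with compound (up to 57.5 uM final), then substrate plus GAPDH/TPI/NAD/arsenate coupling and diaphorase/resazurin added. Fluorescence read after 20 min at RT, 525/598 nm.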
Giardia growth: qHTS Assay for Inhibitors of Fructose-1,6-bisphosphate Aldolase from Giardia Lamblia: Giardia lamblia growth inhibition | shares compounds with Giardia FBPA inh-1 | Giardia lamblia trophozoite growth inhibition | Potency, µM (highest dose often 57.5 µM), without a hit: at the top dose activity change, negative = inhibition, hits mostly inhibitors | hit rate 5% among 1,500 | AID 2785, 2010;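 note: potency is the fitted concentration of half-maximal effect; trophozoites exposed to compound for 48 h at 37 °C; nearly all actives have a fitted effect of over 70% in size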
Mammal cell tox: qHTS Assay for Inhibitors of Fructose-1,6-bisphosphate Aldolase from Giardia Lamblia: Mammalian cellular toxicity. shares compounds with Giardia FBPA inh-1. hit rate 4% among 1,500. Potency, µM (series often up to 57.5 µM), without a hit: at the top dose viability change, negative = toxicity, actives largely listed as inhibitors. mammalian cell viability counter-screen, qHTS;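 note: Chinese hamster ovary cells used as mammalian cytotoxicity surrogate; viability measured as cellular ATP by luminescence; potency is the fitted concentration of half-maximal effect; compound exposure lasted 48 h before reading; nearly all actives have a fitted effect of over 60% in size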
Giardia FBPA inh-2: qHTS Assay for Inhibitors of Fructose-1,6-bisphosphate Aldolase from Giardia Lamblia: Primary screen confirmation; shares compounds with Giardia FBPA inh-1; purified Giardia aldolase enzyme activity, qHTS; Potency, µM (series often up to 57.5 µM), without a hit: top-dose activity change, negative = inhibition, actives largely listed as inhibitors; hit rate 5% among 1,500; note: potency is the fitted concentration of half-maximal effect; nearly all actives have a fitted effect of over 45% in size
Rabbit FBPA inh: qHTS Assay for Inhibitors of Fructose-1,6-bisphosphate Aldolase from Giardia Lamblia: Rabbit FBPA Selectivity. shares compounds with Giardia FBPA inh-1. Rabbit muscle FBPA enzyme inhibition, selectivity counter-screen. Potency, µM (top dose mostly 57.5 µM), for the others: at the top dose activity, negative = inhibition, usual class: inhibitors. hit rate 4% among 1,500. AID 2794, 2010; note: potency is the fitted concentration of half-maximal effect; nearly all actives have a fitted effect of over 60% in size
Target sequence (P00883 whole entry, looked up): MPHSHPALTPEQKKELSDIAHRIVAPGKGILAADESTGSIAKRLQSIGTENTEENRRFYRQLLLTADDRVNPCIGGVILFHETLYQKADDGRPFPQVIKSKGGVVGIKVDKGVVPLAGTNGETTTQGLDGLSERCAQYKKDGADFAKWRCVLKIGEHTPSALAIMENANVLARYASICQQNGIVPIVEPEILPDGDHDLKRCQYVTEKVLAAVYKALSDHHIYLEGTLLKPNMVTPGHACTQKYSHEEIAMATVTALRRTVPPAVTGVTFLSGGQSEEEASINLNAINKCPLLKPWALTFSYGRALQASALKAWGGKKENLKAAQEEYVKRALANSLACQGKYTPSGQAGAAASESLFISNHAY
GAPDH counter: qHTS Assay for Inhibitors of Fructose-1,6-bisphosphate Aldolase from Giardia Lamblia: Coupling assay counterscreen confirmation. Potency, µM (top dose mostly 57.5 µM), inactives show at the top dose activity change, negative = inhibition, most hits filed as inhibitors. shares compounds with Giardia FBPA inh-1. GAPDH coupling enzyme counterscreen, biochemical, qHTS. hit rate 6% among 1,500; note: potency is the fitted concentration of half-maximal effect; nearly all actives have a fitted effect of over 55% in size
Active calls of the source: *; i = inactive; ? = inconclusive; nt = not tested or not shown; [ ] = remark or other dose. Unless noted, calls come from the whole dose curve; as a rule, active = well fitted curve in the direction sought with a large enough effect; inconclusive = small, poorly fitted or top-dose-only effect, or another doubt; inactive = no such curve, though single readings can be large; an effect the other way counts as inactive or inconclusive. % is set by controls: 0 for no effect and ±100 for the full control effect.

SMILES	Vaccinia mCherry	HCV inh	HCMV antiviral	FMDV antiviral	Vaccinia Venus	Giardia FBPA inh-1	Giardia growth	Mammal cell tox	Giardia FBPA inh-2	Rabbit FBPA inh	GAPDH counter
COc1cc(O)cc2c1C(=O)OC(C)CCCC(=O)CCC/C=C\2 (centres undefined)	-15%	0%	-20	-26%	-3%	5%	nt	nt	nt	nt	nt
Cc1snc2sc(C(=O)c3ccc(F)cc3)c(N)c12	i	-3%	-17	23%	1%	6.3µM*	3%[38.3 µM]	-24%	40µM*	?	?
O=C(c1cnc2n(c1=O)CCS2)N1CCCc2ccccc21	-13%	-3%	29	9%	-13%	0%	nt	nt	nt	nt	nt
Cn1c(=O)c2c([nH]c(=S)n2Cc2ccc(Cl)cc2)n(C)c1=O	i	-1%	-4	3%	2%	8.9µM*	-1%[38.3 µM]	-19%	-5%	-11%	-2%
CCC1Oc2ccccc2N(CC(=O)NCCN2CCc3ccccc3C2)C1=O (centres undefined)	-18%	-5%	?	nt	-7%	16µM*	-22%	18%	6%	9%	1%
Cc1nc(C(=O)NNC(=O)c2ccc(Cl)cc2)cs1	-17%[7.34 µM]	?	-101*	29%	-8%[7.34 µM]	18µM*	?	-26%	1%	6%	8%
CCCc1cc(=O)[nH]c2nnc(SCCC(C)C)n12	i	nt	?	-1%	-7%	nt	nt	nt	nt	nt	nt
COC(=O)c1ccc(CNC(=O)c2ccc(OCC(=O)N3CCOCC3)c(OC)c2)cc1	-14%	7%	-29	-12%	-7%	nt	nt	nt	nt	nt	nt
Cc1cc(NC(=O)c2ccccc2Cl)no1	nt	14%	71	50%	-8%	nt	nt	nt	nt	nt	nt
CCCCCCCCN1[C@@H](CC(C)=O)c2ccc(/C=C/C(C)=O)cc2S1(=O)=O	-16%	nt	nt	nt	-5%	nt	nt	nt	nt	nt	nt
CN(C1=C(NC(=O)c2ccccc2)C(=O)c2ccccc2C1=O)C1CCS(=O)(=O)C1 (centres undefined)	nt	?	-99*	10µM*	nt	0.63µM*	25µM*	40µM*	?	?	6.3µM*
COc1ccc(NC(=S)c2ccc3ccccc3n2)cc1	nt	5%	nt	67%	nt	-10%	nt	nt	nt	nt	nt
CCCc1nnc(NC(=O)CN2CCN(C)CC2)s1	i	-4%	-2	-3%	-10%	?	nt	nt	nt	nt	nt
Cc1[nH]c(=S)c(C#N)c(-c2ccccc2)c1C(=O)Nc1ccccc1	1%	-7%	18	-12%	-5%	?	nt	nt	nt	nt	nt
O=[N+]([O-])c1cc(F)c2cccnc2c1O	nt	-24%	36	-13%	nt	20µM*	?	-19%	?	?	32µM*

Assay outcomes as filed in PubChem.
